By inhibition is commonly meant the relative decrease from the control value, in per cent.

Molecules are shown by their SMILES. Values without a mark were called inactive. The list shows a part of the results. The source made the active and inactive calls.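 How the source made its calls, unless noted: active means mean inhibition above 46.5%, the solvent-only control mean plus 3 SD; inactive means the rest.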

In test [1] the test system is transactivating tegument protein VP16 (Human herpesvirus 1). Description: VP16 transactivation reporter inhibitors, counter-screen for SRC2 inhibitor project, cell-based, luminescence, single concentration (AID 652007; in the data active means inhibition above about 36%). Particulars: cell-based VP16 transactivation luciferase reporter, at 8.9 µM, active compounds read high. On the technique in general: Counterscreens check selectivity or assay interference.

Test [2] deals with Nuclear receptor coactivator 2 (Homo sapiens) (UniProt Q15596). Description: SRC2 coactivator transcriptional activity inhibitors, confirmation, cell-based, luminescence, HEK293, triplicate (AID 652008). The conditions noted are these: HEK293 GAL4-SRC2 luciferase reporter, at 8.9 µM, active compounds read high. (In general: Reporter assays use an easily measured gene product as a stand-in for the process of interest.)
Sequence of Nuclear receptor coactivator 2 (Homo sapiens) (Q15596 whole entry, looked up, the tested form may be a part): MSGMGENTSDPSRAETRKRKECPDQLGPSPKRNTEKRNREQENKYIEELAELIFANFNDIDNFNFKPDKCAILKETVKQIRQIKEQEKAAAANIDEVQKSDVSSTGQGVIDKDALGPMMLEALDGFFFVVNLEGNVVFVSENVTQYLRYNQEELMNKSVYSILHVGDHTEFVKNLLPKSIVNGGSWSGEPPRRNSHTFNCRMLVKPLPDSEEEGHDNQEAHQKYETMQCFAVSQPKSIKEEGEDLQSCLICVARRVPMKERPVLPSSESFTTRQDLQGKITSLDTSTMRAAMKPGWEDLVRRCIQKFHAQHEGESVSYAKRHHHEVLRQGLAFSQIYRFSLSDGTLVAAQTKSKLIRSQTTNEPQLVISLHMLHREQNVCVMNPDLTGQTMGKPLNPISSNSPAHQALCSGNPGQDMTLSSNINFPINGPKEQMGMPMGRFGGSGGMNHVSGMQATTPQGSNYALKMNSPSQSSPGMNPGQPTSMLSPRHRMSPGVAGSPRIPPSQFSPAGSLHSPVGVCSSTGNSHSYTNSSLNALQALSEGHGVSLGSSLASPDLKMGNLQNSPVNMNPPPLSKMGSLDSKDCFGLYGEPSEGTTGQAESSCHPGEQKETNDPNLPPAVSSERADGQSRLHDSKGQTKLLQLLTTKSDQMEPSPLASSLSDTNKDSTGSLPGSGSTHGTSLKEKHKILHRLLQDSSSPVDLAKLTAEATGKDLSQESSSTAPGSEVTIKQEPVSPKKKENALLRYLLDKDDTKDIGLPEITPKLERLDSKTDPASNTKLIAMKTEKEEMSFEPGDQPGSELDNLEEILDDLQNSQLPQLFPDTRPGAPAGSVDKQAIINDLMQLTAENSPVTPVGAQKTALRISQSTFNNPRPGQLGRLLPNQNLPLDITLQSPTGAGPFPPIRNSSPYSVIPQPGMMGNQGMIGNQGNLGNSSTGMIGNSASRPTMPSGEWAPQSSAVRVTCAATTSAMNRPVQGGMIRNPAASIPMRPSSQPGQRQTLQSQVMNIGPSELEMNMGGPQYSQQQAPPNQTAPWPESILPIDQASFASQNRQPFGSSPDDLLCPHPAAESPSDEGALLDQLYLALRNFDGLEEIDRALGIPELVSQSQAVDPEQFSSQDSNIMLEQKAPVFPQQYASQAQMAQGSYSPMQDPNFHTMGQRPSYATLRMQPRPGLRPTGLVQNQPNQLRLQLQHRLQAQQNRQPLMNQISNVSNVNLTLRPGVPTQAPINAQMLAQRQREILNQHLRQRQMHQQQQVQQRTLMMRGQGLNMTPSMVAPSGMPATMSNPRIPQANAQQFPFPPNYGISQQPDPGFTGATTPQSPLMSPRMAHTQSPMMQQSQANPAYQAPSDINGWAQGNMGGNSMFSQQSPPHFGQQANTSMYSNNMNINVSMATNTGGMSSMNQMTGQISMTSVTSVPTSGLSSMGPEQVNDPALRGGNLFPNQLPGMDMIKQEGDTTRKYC

The nature of test [3]: StAR promoter reporter inhibitors, counter-screen for LRH-1 inverse agonist project, cell-based, luminescence, high throughput (AID 651611; in the data active means inhibition above about 28%). Particulars: StAR promoter luciferase reporter counterscreen, at 3.6 µM, active compounds read high.
Test [4] concerns the target Nuclear receptor subfamily 5 group A member 2 (Homo sapiens) (UniProt O00482). As to the kind of experiment: LRH-1 (NR5A2) inverse agonists, retest, confirmation, cell-based, luminescence (AID 651613; in the data active means inhibition above about 42%). The conditions noted are these: cell-based LRH-1 luciferase reporter, inverse agonism; at 3.6 µM; active compounds read high.
Test [5] concerns the target Steroidogenic factor 1 (Homo sapiens) (UniProt Q13285). Description: SF1 (NR5A1) inverse agonists, counter-screen for LRH-1 inverse agonist project, cell-based, luminescence, high throughput (AID 651614; in the data active means inhibition above about 44%). Particulars: cell-based SF1 luciferase reporter, at 3.6 µM, active compounds read high.
Test [6] can be described thus: VP16 transactivation reporter inhibitors, counter-screen for LRH-1 inverse agonist project, cell-based, luminescence, high throughput (AID 651615; in the data active means inhibition above about 33%). The conditions noted are these: Gal4-VP16 luciferase reporter cells, at 3.6 µM, active compounds read high.
Test [7] concerns DAF-12 nuclear receptor (Heterodera glycines), GAL4-LBD fusion. As to the kind of experiment: H. glycines DAF-12 receptor agonists, confirmation, cell-based, luminescence, HEK293, GAL4-LBD fusion (AID 743050;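 active means mean activation over triplicate wells above the hit cutoff derived from the earlier primary screen, cut at about 11% in these data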). The conditions noted are these: HEK293 GAL4-hgDAF12 luciferase reporter, agonist mode; at 6.8 µM; active compounds read high.
For test [8], the target named is Oxysterols receptor LXR-beta (Homo sapiens) (UniProt P55055). As to the kind of experiment: LXR agonists, Gal4 luciferase reporter, confirmation, counter-screen for hgDAF-12 agonist project, cell-based, luminescence, HEK293, H. glycines campaign (AID 743051;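 active means mean activation of the triplicate above a set limit carried over from the primary screen, none filed active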). Particulars: 24 h, at 6.8 µM, active compounds read high.
Sequence of Oxysterols receptor LXR-beta (Homo sapiens) (P55055 whole entry, looked up, the tested form may be a part): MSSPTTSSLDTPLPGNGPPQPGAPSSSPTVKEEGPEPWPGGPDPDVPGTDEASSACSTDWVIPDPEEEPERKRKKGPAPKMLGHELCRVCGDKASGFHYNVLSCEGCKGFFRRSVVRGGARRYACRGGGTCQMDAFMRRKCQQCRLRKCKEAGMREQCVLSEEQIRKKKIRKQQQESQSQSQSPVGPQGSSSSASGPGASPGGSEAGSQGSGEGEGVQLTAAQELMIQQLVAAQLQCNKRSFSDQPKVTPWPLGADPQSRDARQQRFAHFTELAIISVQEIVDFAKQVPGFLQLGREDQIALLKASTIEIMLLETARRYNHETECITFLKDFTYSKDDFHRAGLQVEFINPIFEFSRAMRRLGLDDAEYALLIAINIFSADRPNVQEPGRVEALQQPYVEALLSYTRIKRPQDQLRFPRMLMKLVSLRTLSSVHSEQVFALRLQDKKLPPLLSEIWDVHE
Test [9] can be described thus: growth loss of phage-infected RecBCD+ E. coli, confirmation, RecBCD inhibitor project, absorbance, E. coli V66, T4 gene 2 phage (AID 651982;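 active means mean inhibition over triplicates exceeding the hit threshold derived in the original primary screen, cut at about 11% in these data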). The conditions noted are these: E. coli V66 + T4 2- phage, growth OD; at 11.9 µM; active compounds read high.
The nature of test [10]: E. coli viability inhibition, counter-screen for RecBCD inhibitor project, absorbance, high throughput (AID 651983; in the data active means inhibition above about 20%). Particulars: absorbance (OD) growth, at 11.9 µM, active compounds read high.
A short description of test [11]: growth loss of phage-infected AddAB-carrying E. coli, confirmation, counter-screen for RecBCD inhibitor project, absorbance, E. coli V3065, T4 phage (AID 651984;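 active means mean inhibition above the solvent-only control wells' mean plus 3 SD, cut at about 22% in these data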). The conditions noted are these: E. coli expressing H. pylori AddAB + T4 phage, OD growth; at 11.9 µM; active compounds read high.
Test [12] is described as follows: compounds interfering with TAMRA-BSA probe, counter-screen for TCR-CD3 interaction inhibitor project, biochemical, fluorescence, TAMRA-labeled BSA (AID 652035; in the data active means inhibition above about 23%). The conditions noted are these: TAMRA-labeled BSA probe fluorescence counterscreen; at 9.4 µM; active compounds read high.
In test [13] the test system is T-cell receptor (TCR)-CD3 interaction, human. Description: TCR-CD3 interaction inhibitors, retest, confirmation, biochemical, fluorescence, TAMRA-labeled TCR probe (AID 652036; in the data active means inhibition above about 19%). Particulars: TAMRA-labeled TCR probe fluorescence binding assay; at 9.4 µM; active compounds read high.

Sequence of Steroidogenic factor 1 (Homo sapiens) (Q13285 whole entry, looked up, the tested form may be a part): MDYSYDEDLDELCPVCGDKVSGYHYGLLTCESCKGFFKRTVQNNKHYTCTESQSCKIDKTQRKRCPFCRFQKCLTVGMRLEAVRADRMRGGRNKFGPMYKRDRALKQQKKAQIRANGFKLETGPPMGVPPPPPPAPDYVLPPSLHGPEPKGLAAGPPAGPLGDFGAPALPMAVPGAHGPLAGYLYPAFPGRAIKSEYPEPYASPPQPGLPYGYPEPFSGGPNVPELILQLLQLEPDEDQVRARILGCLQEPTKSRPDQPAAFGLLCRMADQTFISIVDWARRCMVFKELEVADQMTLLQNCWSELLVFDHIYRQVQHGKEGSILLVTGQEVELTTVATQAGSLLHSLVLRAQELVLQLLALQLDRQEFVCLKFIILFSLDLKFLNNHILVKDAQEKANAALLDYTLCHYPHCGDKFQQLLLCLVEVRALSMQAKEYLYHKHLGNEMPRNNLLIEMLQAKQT
Sequence of Nuclear receptor subfamily 5 group A member 2 (Homo sapiens) (O00482 whole entry, looked up): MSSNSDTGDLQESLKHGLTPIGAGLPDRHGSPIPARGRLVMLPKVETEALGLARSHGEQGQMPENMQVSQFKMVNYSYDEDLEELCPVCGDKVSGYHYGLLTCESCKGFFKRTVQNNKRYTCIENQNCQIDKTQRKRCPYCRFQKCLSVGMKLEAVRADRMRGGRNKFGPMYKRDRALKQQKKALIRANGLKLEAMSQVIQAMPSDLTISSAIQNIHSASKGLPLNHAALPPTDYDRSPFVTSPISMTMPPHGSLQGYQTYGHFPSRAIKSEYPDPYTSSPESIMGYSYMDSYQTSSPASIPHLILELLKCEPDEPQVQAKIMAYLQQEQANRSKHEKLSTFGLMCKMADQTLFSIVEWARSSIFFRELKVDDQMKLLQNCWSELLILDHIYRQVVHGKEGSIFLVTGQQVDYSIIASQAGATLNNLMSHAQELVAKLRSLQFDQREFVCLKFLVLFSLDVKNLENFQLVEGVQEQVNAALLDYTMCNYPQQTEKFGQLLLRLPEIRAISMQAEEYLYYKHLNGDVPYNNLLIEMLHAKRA

With `CC(=O)OC(C)(C)/C=C/C(=O)C(C)(O)C1[C@H](O)C[C@@]2(C)C3CC=C4C(CC[C@@H](O)C4(C)C)[C@]3(CO)C(=O)C[C@]12C` (some centres not stated), the results for the inhibition in test [1] and in test [2] were 31.1% and 55.2% (active), respectively.

Consider `COc1cc(CC(C)N)c(OC)cc1I` (configuration not stated), for which the inhibition was -16.9% in [1] and 8.7% in test [2].

On to `COC1=C(C)C(=O)C2=C(C1=O)C(CO)N1C(C#N)C3CC4C(C1C2N1CCOC41)N3C` (configuration not stated), for which the inhibition in test [3] is 86.5% (active); in [4], 106% (active); in test [5], 96.2% (active); in test [6], 95.3% (active); in test [1], 41.7% (active); in test [2] it was 57% (active).

`NC(=O)c1c(Br)n(C2OC(CO)C(O)C2O)c2ncnc(N)c12` (configuration not stated): the figures for the inhibition in test [1] and in [2] were 15.6% and 35.3%, respectively.

With `CN1C(=O)C[N+]([O-])=C(c2ccccc2)c2cc(Cl)ccc21`, the inhibition in test [1] is 13.7%; in test [2], 0.34%.

For the molecule `COC(=O)C1=C(C(=O)OC)C2c3ccccc3C1c1ccccc12`, the results for the inhibition in test [1] and in [2] were 12.3% and 2.05%, respectively.

On to `O=Cc1cn(Cc2ccc(F)cc2Cl)c2ccccc12`, for which the inhibition in test [1] was 14.2%; in test [2], 26.5%.

On to `CC(=O)OC1C(O)C(C)OC(OC2C(OC(=O)C3CCC4C(C3)OC3(CC(OC(=O)/C=C/c5ccccc5)C(C)CO3)C43CO3)OC(C)C(O)C2OC(C)=O)C1O` (configuration not stated), for which the inhibition was 96.1% (active) in test [3]; 109% (active) in test [4]; 97.5% (active) in test [5]; 97.4% (active) in [6]; 79.4% (active) in [1]; 75.2% (active) in test [2].

In the case of `Cc1ccc(N2C(=O)NC(=O)C(CCc3ccccn3)(Cc3ccc(F)cc3)C2=O)cc1` (configuration not stated), the figures for the inhibition in [1] and in test [2] were -10.7% and 7.3%, respectively.

As to `CC(C)(C)c1ccc(OC(=O)N2CCCCC2)cc1`, the activation was 14.1% (active) in [7] and 0.52% in test [8].

As for `CCc1nnc(NS(=O)(=O)c2ccc(N=Cc3c(O)n(-c4ccccc4)c(=O)[nH]c3=O)cc2)s1`, the inhibition in test [9] was 11.7% (active); in test [10], 7.85%; in [11] it was 32.1% (active).

Turning to `Oc1ccc(-[n+]2c(-c3ccccc3)cc(-c3ccccc3)cc2-c2ccccc2)cc1`, the inhibition in test [1] is 35.3%; in [2], 33.1%.

Turning to `O=C1NC(=O)N(Cc2ccco2)C(=O)/C1=C/C=C/c1ccco1`, the figures for the inhibition in test [1] and in test [2] were 8.52% and -57.3%, respectively.

Turning to `CCn1ccnc1CN1CCCC(C(=O)c2cccc(C(F)(F)F)c2)C1` (configuration not stated), the inhibition in [1] is -3.5%; in [2], 15.9%.

In the case of `C=C1C(=O)O[C@H]2C[C@@H](C)[C@@H]3C=CC(=O)[C@@]3(C)C[C@H]12`, the inhibition was 69.4% (active) in [1] and 23% in test [2].

Turning to `O=C(N/N=C/c1c(O)n(Cc2ccccc2)c(=O)[nH]c1=O)c1ccccc1`, the results for the activation in test [7] and in test [8] were 1.81% and 0.01%, respectively.

Take `O=[N+]([O-])c1ccc(N2CCCC(C(F)(F)F)C2)c2ccncc12` (configuration not stated): the inhibition in test [1] is 10.6%; in [2], 34.3%.

For the molecule `CC/C(=N\NC(=O)c1ccccc1O)c1c(O)n(Cc2ccccc2)c(=O)[nH]c1=O`, the inhibition in test [12] is -6.16%; in test [13], 29.4% (active).

Consider `CCN1CCN(S(=O)(=O)c2ccc(Cl)c(C(=O)Nc3ccc(C(=O)N(CC)CC)cc3)c2)CC1`, for which the values for the inhibition in test [1] and in test [2] were -10.1% and 2.66%, respectively.

The record behind these values is PubChem BioAssay.
